# Hits are enriched below; roughly 1.4% of the tested compounds scored in any of these assays.
# APOBEC3G inh: inhibitors of human APOBEC3G DNA deaminase; Q9HC16; recombinant A3G, ssDNA deamination FAM/TAMRA fluorescence; inhibition, % at 20 µM; hit rate 0.28% among 330,000; AID 493012;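 active means inhibition of at least 40% at 20 µM, with no more than 30% in the related APOBEC3A deaminase screen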;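 further: plate controls were DMSO wells with A3G for no effect and wells lacking A3G enzyme for full effect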
# Target sequence (Q9HC16 whole entry, looked up): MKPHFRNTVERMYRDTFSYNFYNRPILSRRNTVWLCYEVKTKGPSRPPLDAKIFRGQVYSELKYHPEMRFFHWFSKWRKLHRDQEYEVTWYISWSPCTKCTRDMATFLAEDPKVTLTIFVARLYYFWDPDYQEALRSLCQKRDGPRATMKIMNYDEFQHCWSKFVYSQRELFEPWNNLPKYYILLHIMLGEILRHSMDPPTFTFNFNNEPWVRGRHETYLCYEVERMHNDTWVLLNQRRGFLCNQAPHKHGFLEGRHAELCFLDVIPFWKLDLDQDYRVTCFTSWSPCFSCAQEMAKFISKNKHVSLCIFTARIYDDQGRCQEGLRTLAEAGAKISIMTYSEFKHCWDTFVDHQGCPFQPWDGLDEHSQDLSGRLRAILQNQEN
# GRK2 aptamer HTS: human GRK2 inhibition via aptamer displacement. P25098. bead flow cytometry, FAM-aptamer displacement from GRK2. inhibition of aptamer binding, % at 10 µM. hit rate 0.59% among 330,000. AID 488847;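 active means inhibition of aptamer binding above 40%, roughly 3 SD of noise, on plates passing a quality check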;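 further: median bead fluorescence of bound FAM aptamer so fluorescent compounds give negative values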
# VLA-4 inh: inhibition in a human VLA-4 binding assay; VLA-4 expressing cells, ligand binding flow cytometry; hit rate 0.2% among 330,000; inhibition, % (about 7 µM as worked out from the volumes in the protocol); P13612; in the data active means inhibition above about 50%
# A3A deaminase: human APOBEC3A DNA deaminase inhibition; recombinant A3A, FAM/TAMRA ssDNA deamination fluorescence; inhibition, % at 20 µM; hit rate 0.41% among 330,000;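 active means at least 40% inhibition at 20 µM here, with at most 30% in a related deaminase screen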;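 further: plate controls were A3A with DMSO for no effect and wells lacking A3A enzyme for full effect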
# Target sequence (P31941 whole entry, looked up): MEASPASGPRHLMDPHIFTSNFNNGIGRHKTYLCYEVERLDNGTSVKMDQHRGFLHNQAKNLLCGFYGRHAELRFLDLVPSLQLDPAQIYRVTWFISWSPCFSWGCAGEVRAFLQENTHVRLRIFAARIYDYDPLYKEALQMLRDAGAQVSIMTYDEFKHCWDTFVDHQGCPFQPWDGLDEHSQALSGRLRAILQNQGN
# VLA-4 mod pick: human VLA-4 allosteric modulation in cherry picked compounds; shares compounds with VLA-4 inh; U937 cells, HUTS-21 LIBS mAb binding, flow cytometry; LDV ligand present at threefold Kd; inhibition, % at 6.7 µM; hit rate 2% among 1,300; in the data active means inhibition above about 40%;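 further: 0% = ligand without compound and 100% = no ligand background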
# * = called active by the depositor; nt = not tested or not shown.
SMILES,APOBEC3G inh,GRK2 aptamer HTS,VLA-4 inh,A3A deaminase,VLA-4 mod pick
O=C(c1ccc(-c2ccccc2)cc1)C1CCCN(Cc2ccncc2)C1 (stereo not drawn),-6,0,6,-3,nt
COC(=O)[C@]1(Cc2ccccc2)N[C@H](CN(C)S(=O)(=O)c2ccc(C(C)(C)C)cc2)[C@@H]2C(=O)N(Cc3ccccc3)C(=O)[C@@H]21,-8,0,-16,-4,-6
O=C(/C=C/c1ccccc1[N+](=O)[O-])c1ccccc1Br,-5,0,24,-2,nt
CC(=O)c1cccc(NC(=O)CSCc2ccc(Br)cc2)c1,-2,1,13,0,nt
COc1cccc(NS(=O)(=O)c2ccc3[nH]cc(C(=O)NCCN4CCOCC4)c(=O)c3c2)c1,0,0,-4,6,nt
COc1cc(OC)c(NC(=O)Cc2cccs2)cc1Cl,-6,0,7,-6,nt
CC(NC(=O)c1ccncc1)C(c1cccs1)N1CCOCC1 (stereo not drawn),-1,0,13,1,nt
O=C(O)Cc1ccc(NS(=O)(=O)c2ccccc2Cl)cc1,-6,4,7,-2,0
CCCc1ccc(OCc2ccc(C(=O)NCc3cccnc3)o2)c(OC)c1,-3,4,56*,0,8
Oc1c(C2=NCCNC(C(F)(F)F)=C2)ccc2ccccc12,4,nt,nt,5,nt
COc1cccc(-c2ccc(NC(=O)C3CCCN(Cc4cnn(C)c4)C3)cc2)c1 (stereo not drawn),-2,0,9,-6,nt
O=C(NCCCN1CCCC1)c1cc2c(Cl)nc3ccccc3c2s1,-4,0,-23,3,nt
CCC(=O)Nc1nnc(-c2ccc(Cl)s2)o1,-4,1,45,-4,0
Cn1cc(CNC(=O)Nc2ccc3c(c2)OCO3)cn1,-2,1,0,1,nt
CC(C)(C)[C@H]1C=C(C(=O)Nc2ccccc2)O[C@@H](OCCCCO)C1,-3,2,21,1,7
Cc1ccc(S(=O)(=O)Nc2ncccn2)cc1,-1,0,-7,-5,2
Cc1nnc(NC(=O)C23CC4CC(C)(CC(C)(C4)C2)C3)s1,nt,0,-2,nt,nt
O=C(Nc1ccc(Cl)cc1)c1cc(S(=O)(=O)N2CCOCC2)cs1,-2,0,-3,3,nt
O=C(CC1SCCNC1=O)Nc1ccccc1Cl (stereo not drawn),-6,2,59*,-11,2
CC(=O)Nc1cccc(C(=O)NC(C)c2ccc(S(N)(=O)=O)cc2)c1 (stereo not drawn),-2,0,12,-1,nt
C[n+]1ccccc1/C=C/c1ccc(C#N)cc1,nt,0,4,nt,nt
COC(=O)c1cc(CNC(=O)C(C)NS(=O)(=O)c2ccc(C)c(C)c2)ccc1OC (stereo not drawn),-9,2,3,-4,0
Cc1ccc(NC(=O)CSc2nc3ncc(Br)cc3[nH]2)cc1C,-3,0,-4,-2,nt
O=C1Cc2cc(S(=O)(=O)Nc3ccc(F)cc3Cl)ccc2N1,-4,2,14,1,nt
O=C(C1=C[C@H](c2coc3ccccc3c2=O)C[C@H](OCCCCO)O1)N1CCOCC1,-2,1,39,1,nt
SMILES,APOBEC3G inh,GRK2 aptamer HTS,VLA-4 inh,A3A deaminase,VLA-4 mod pick
COc1cc2sc(-c3ccccc3OC)c(-c3ccc(OCCN4CCCCC4)cc3)c2cc1OC,-6,0,26,-6,4
COCCSc1ccccc1C(=O)N1CCc2ccccc2C1,-4,3,52*,0,2
COC(=O)COc1ccc(NC(=O)C(c2ccccc2)c2ccccc2)cc1,5,12,50*,0,14
Cc1[nH]c2ccc(-c3nnc(SCC(=O)c4ccc(F)cc4)o3)cc2c1C,-7,2,4,-7,nt
COc1ccccc1-n1cnnc1SCc1csc(-c2ccccc2)n1,1,4,95*,4,-8
O=C(CC1(O)C(=O)Nc2ccccc21)c1ccccc1O (stereo not drawn),-5,2,3,-1,nt
COC(=O)[C@]1(Cc2ccccc2)N[C@H](CN(C)S(=O)(=O)c2ccc(C(F)(F)F)cc2)[C@@H]2C(=O)N(Cc3ccccc3)C(=O)[C@@H]21,-7,0,29,-2,-10
CCCc1ccc(OCCNC(=O)CC)cc1,8,0,51*,4,0
CC1=[N+](C)N(c2ccccc2)C(=O)C1N=Cc1ccc(Cl)cc1 (stereo not drawn),-4,0,21,-3,nt
CC(CCc1ccco1)NC(=O)Cn1ncc2c1-c1ccccc1OC2 (stereo not drawn),-10,5,57*,-7,4
COc1cc(OC)cc(-c2sc3ccc(OC)cc3c2C#CCO)c1,-3,0,19,-4,nt
Cc1cccc(C(=O)NCC(=O)Nc2ccncc2)c1,-3,2,-9,4,nt
COc1ccccc1OCCCCOc1ccccc1C(C)=O,-3,10,-2,6,nt
CCn1c(=N)n(CC(O)c2cccs2)c2ccccc21 (stereo not drawn),-1,1,41,2,2
COC(=O)c1ccc(C2/C(=C(\O)c3ccc4c(c3)OCCO4)C(=O)C(=O)N2c2nnc(C)s2)cc1 (stereo not drawn),1,1,-12,1,nt
CC(Oc1cccc(Cl)c1)C(=O)Nc1nc(-c2ccccn2)cs1 (stereo not drawn),-5,0,53*,0,-9
Cc1cc(C)n(-c2nc(C)nc(N)n2)n1,0,1,1,1,-4
O=C1c2c(O)cc(O)cc2O[C@H](c2ccc(O)cc2)[C@H]1O,17,0,50*,-3,6
CCOC(=O)C1CCN(C(=O)c2ccc(S(=O)(=O)Nc3ccccc3OC)cc2)CC1,-6,0,-8,-3,nt
CCC(=O)N1CCc2cc(S(=O)(=O)CCC(=O)N3CCN(c4ccc(C(C)=O)cc4)CC3)ccc21,-8,1,3,-6,nt
Clc1ccc2c(N/N=C/c3ccccc3Br)ccnc2c1,-2,0,13,-1,nt
CCO[C@H]1OC(C(=O)N2CCN(Cc3ccccc3)CC2)=C[C@@H](C2CCCCC2)[C@@H]1CCCO,-5,0,53*,-4,0
CCN(CC)S(=O)(=O)c1csc(C(=O)Nc2ccccn2)c1,-3,1,8,-1,nt
O=C(NC1CCSC1=O)c1cccc(Cl)c1 (stereo not drawn),-1,4,-46,1,nt

# Screening data (PubChem)
